Laboratory results reported in PubChem BioAssay (Tox21).
Inconclusive results are not listed. Active and inactive are the calls of the source. Unless noted, calls come from the whole dose curve; as a rule, active = well fitted curve in the direction sought with a large enough effect in the repeat runs; inconclusive = weak or mixed curves; inactive = no such curve, though single readings can be large; an effect the other way counts as inactive or inconclusive.

Legend:
[1] = qHTS assay to identify small molecule agonists of the peroxisome proliferator-activated receptor delta (PPARd) signaling pathway - cell viability counter screen (AID 743211); note: nearly all actives have a fitted effect of over 55% in size; note: potency is the fitted concentration of half-maximal effect
In short: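 Viability was measured as CellTiter-Glo luminescence (30 min, room temperature) in the same wells as the beta-lactamase readout. GeneBLAzer PPARd UAS-bla HEK293H cells received compound after 5 h plating and were incubated 17 h at 37 C.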

[2] = qHTS assay to identify small molecule antagonists of the peroxisome proliferator-activated receptor delta (PPARd) signaling pathway - cell viability counter screen (AID 743213); note: nearly all actives have a fitted effect of over 50% in size; note: potency is the fitted concentration of half-maximal effect
In short: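 PPARd-bla HEK293H cells (3000/well) got compound plus 300 nM L165041 agonist for 17 h at 37 C. Viability in the same wells came from CellTiter-Glo luminescence after 30 min at room temperature.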

[3] = qHTS assay to identify small molecule agonists of the farnesoid-X-receptor (FXR) signaling pathway - cell viability counter screen (AID 743218); note: nearly all actives have a fitted effect of over 45% in size; note: potency is the fitted concentration of half-maximal effect
In short: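 Cells were seeded, left 5 h at 37 C and 5% CO2, then dosed with compound in DMSO for 16 h. After the beta-lactamase FRET read, CellTiter-Glo was added and luminescence measured 30 min later.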

[4] = qHTS assay to identify small molecule antagonists of the farnesoid-X-receptor (FXR) signaling pathway - cell viability counter screen (AID 743221; active = well fitted cell-killing curve with a large enough effect in the repeat runs, not every such curve was filed as active; note: % is set by controls: 0 for no effect and ±100 for the full control effect; nearly all actives have a fitted effect of over 50% in size)
In short: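 Cytotoxicity counter screen run in the FXR-bla reporter wells: HEK 293T cells exposed to compound with 50 uM (final) chenodeoxycholic acid for 16 h, 37 C, then viability measured by CellTiter-Glo luminescence after 30 min, room temperature.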

[5] = molecular target: Vitamin D3 receptor (Homo sapiens) (UniProt P11473); experiment: qHTS assay to identify small molecule agonists of the vitamin D receptor (VDR) signaling pathway (AID 743222; calls by dose curve; note: % is set by controls: 0 for no effect and ±100 for the full control effect)
Vitamin D3 receptor (Homo sapiens), sequence (P11473 whole entry, looked up): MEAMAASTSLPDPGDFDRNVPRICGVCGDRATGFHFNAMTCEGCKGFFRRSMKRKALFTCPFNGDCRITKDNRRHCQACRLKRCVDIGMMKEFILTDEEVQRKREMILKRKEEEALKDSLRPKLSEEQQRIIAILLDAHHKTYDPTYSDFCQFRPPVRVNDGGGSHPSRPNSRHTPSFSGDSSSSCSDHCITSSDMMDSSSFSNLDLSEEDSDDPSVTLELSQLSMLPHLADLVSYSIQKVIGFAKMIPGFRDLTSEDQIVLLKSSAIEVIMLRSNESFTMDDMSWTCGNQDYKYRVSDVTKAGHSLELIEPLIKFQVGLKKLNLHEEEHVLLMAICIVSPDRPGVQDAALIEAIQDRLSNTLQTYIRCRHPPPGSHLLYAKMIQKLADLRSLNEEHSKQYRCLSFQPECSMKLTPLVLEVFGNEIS
In short: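 Cells carrying a VDR-driven beta-lactamase reporter are seeded at 2,000 per well and rested 4 h. Compounds in DMSO are added for 16 h at 37C, and FRET substrate fluorescence is measured after 2 h at room temperature.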

[6] = molecular target: Vitamin D3 receptor (Homo sapiens) (UniProt P11473); experiment: qHTS assay to identify small molecule antagonists of the vitamin D receptor (VDR) signaling pathway (AID 743223; active = well fitted inhibition curve with a large enough effect in the signal ratio in the repeat runs, not every such curve was filed as active; the % refers to the signal ratio; note: % is set by controls: 0 for no effect and ±100 for the full control effect)
In short: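 Antagonist mode: compound added to VDR-bla cells alongside agonist 1alpha,25-dihydroxyvitamin D3 (3 nM final), incubation 16 h at 37C. Read-out is LiveBLAzer FRET fluorescence, 2 h at room temperature.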

[7] = qHTS assay to identify small molecule agonists of the vitamin D receptor (VDR) signaling pathway - cell viability counter screen (AID 743224); note: series mostly up to about 63 µM; % is set by controls: 0 for no effect and ±100 for the full control effect; nearly all actives have a fitted effect of over 50% in size
In short: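 Cells: VDR-bla, 2,000/well, settled 4 h. Treatment: compounds in DMSO, 16 h, 37C/5% CO2. Readout: CellTiter-Glo luminescence after 30 min RT.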

[8] = qHTS assay to identify small molecule antagonists of the vitamin D receptor (VDR) signaling pathway - cell viability counter screen (AID 743225); note: nearly all actives have a fitted effect of over 50% in size; note: potency is the fitted concentration of half-maximal effect
In short: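 Cytotoxicity counter screen read by CellTiter-Glo luminescence (30 min, room temperature) in the same wells as the VDR-bla antagonist readout. HEK 293T VDR-UAS-bla cells had 16 h at 37C with compound and 3 nM (final) 1-alpha,25-dihydroxyvitamin D3, then 2 h with FRET substrate.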

[9] = qHTS assay to identify small molecule agonists of the NFkB signaling pathway - cell viability counter screen (AID 1159515; calls by dose curve; note: series mostly up to about 61 µM; % is set by controls: 0 for no effect and ±100 for the full control effect; nearly all actives have a fitted effect of over 55% in size)
In short: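 Cells are seeded (2,000 NFkB-bla ME-180 per well), rested overnight, and dosed with DMSO-dissolved compounds for 5 hr at 37 C. Viability is then read by CellTiter-Glo luminescence after 30 min at room temperature.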

[10] = qHTS assay to identify small molecule agonists of the endoplasmic reticulum stress response signaling pathway (AID 1159516; active = well fitted activation curve with a large enough effect in the signal ratio in the repeat runs, not every such curve was filed as active; the % refers to the signal ratio; note: % is set by controls: 0 for no effect and ±100 for the full control effect)
In short: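 Cells are seeded at 1,500 per well and incubated overnight. Compounds in DMSO are added for 5 hr at 37 C, then beta-lactamase FRET substrate for 2 hr at room temperature, and fluorescence at 460 and 530 nm is measured.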

[11] = molecular target: Nuclear receptor ROR-gamma (Homo sapiens) (UniProt P51449); experiment: qHTS assay to identify small molecule antagonists of the retinoid-related orphan receptor gamma (ROR-gamma) signaling pathway (AID 1159521; note: nearly all actives have a fitted effect of over 50% in size; note: potency is the fitted concentration of half-maximal effect)
In short: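 Antagonist read-out: drop in luminescence (ONE-Glo) from an RORE-LUC reporter in CHO cells with doxycycline-inducible ROR-gamma; 2 hr compound pretreatment, 1 uM doxycycline, 16 hr incubation at 37 C.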

[12] = qHTS assay to identify small molecule agonists of the AP-1 signaling pathway - cell viability counter screen (AID 1159525; calls by dose curve; note: nearly all actives have a fitted effect of over 55% in size)
In short: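 Intracellular ATP by Cell Titer Glo luminescence (30 min, RT) in the same ME-180 AP-1-bla wells after the 5 h compound exposure at 37 °C. Normalised to tetra n-octyl ammonium bromide and DMSO controls.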

[13] = qHTS assay to identify small molecule agonists of the AP-1 signaling pathway (AID 1159526; calls by dose curve; note: potency is the fitted concentration of half-maximal effect)
[14] = molecular target: Retinoic acid receptor RXR-alpha (Homo sapiens) (UniProt P19793); experiment: qHTS assay to identify small molecule agonists of the RXR signaling pathway (AID 1159527; calls by dose curve; note: % is set by controls: 0 for no effect and ±100 for the full control effect; nearly all actives have a fitted effect of over 35% in size)
Retinoic acid receptor RXR-alpha (Homo sapiens), sequence (P19793 whole entry, looked up): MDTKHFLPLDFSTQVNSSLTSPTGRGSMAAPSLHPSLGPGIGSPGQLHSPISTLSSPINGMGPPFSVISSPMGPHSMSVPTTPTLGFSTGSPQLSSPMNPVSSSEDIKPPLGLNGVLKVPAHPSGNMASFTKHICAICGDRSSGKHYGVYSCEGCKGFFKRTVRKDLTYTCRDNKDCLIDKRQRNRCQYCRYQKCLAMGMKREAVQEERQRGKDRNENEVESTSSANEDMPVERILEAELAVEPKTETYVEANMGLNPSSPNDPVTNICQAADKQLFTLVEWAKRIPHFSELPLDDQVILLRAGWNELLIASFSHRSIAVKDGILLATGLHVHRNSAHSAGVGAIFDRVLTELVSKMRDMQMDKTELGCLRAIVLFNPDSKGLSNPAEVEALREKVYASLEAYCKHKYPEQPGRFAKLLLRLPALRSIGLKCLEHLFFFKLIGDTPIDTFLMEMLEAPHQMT
In short: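 Agonist-mode beta-lactamase reporter assay: HEK 293T RXR-alpha-UAS-bla cells treated 16 hr at 37 C with compounds, 9-cis retinoic acid as positive control. LiveBLAzer FRET substrate, 405 nm excitation, 460/530 nm emission.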

[15] = molecular target: Peroxisome proliferator-activated receptor delta (Homo sapiens) (UniProt Q03181); experiment: qHTS assay to identify small molecule agonists of the peroxisome proliferator-activated receptor delta (PPARd) signaling pathway (AID 743212; calls by dose curve; note: % is set by controls: 0 for no effect and ±100 for the full control effect)
Peroxisome proliferator-activated receptor delta (Homo sapiens), sequence (Q03181 whole entry, looked up): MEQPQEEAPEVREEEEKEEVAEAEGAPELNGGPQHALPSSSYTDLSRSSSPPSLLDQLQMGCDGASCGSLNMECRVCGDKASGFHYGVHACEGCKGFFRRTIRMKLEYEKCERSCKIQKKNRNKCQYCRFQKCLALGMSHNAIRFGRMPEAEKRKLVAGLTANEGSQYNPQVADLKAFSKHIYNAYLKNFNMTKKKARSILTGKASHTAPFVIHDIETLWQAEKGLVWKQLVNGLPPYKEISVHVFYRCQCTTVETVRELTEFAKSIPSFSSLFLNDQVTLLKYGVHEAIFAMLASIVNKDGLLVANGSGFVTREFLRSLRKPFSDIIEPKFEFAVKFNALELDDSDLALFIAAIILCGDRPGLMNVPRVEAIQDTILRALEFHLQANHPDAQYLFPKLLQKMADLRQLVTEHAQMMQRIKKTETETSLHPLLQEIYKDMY
In short: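 Beta-lactamase reporter readout: a ratiometric FRET signal from the LiveBLAzer substrate after 2 h at room temperature. Compound exposure at 37 °C in PPARδ-bla HEK293H cells driven by an upstream activator sequence.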

[16] = molecular target: Peroxisome proliferator-activated receptor delta (Homo sapiens) (UniProt Q03181); experiment: qHTS assay to identify small molecule antagonists of the peroxisome proliferator-activated receptor delta (PPARd) signaling pathway (AID 743215; active = well fitted inhibition curve with a large enough effect in the signal ratio in the repeat runs, not every such curve was filed as active; the % refers to the signal ratio)
In short: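 Cells: HEK293H with a UAS-driven beta-lactamase reporter responsive to PPARd. Compounds were co-added with L165041 (300 nM, final) and incubated 17 h at 37 C before a 2 h room-temperature FRET substrate step and fluorescence reading.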

[17] = molecular target: Bile acid receptor (Homo sapiens) (UniProt Q96RI1); experiment: qHTS assay to identify small molecule antagonists of the farnesoid-X-receptor (FXR) signaling pathway (AID 743217; active = well fitted inhibition curve with a large enough effect in the signal ratio in the repeat runs, not every such curve was filed as active; the % refers to the signal ratio; note: potency is the fitted concentration of half-maximal effect)
Bile acid receptor (Homo sapiens), sequence (Q96RI1 whole entry, looked up): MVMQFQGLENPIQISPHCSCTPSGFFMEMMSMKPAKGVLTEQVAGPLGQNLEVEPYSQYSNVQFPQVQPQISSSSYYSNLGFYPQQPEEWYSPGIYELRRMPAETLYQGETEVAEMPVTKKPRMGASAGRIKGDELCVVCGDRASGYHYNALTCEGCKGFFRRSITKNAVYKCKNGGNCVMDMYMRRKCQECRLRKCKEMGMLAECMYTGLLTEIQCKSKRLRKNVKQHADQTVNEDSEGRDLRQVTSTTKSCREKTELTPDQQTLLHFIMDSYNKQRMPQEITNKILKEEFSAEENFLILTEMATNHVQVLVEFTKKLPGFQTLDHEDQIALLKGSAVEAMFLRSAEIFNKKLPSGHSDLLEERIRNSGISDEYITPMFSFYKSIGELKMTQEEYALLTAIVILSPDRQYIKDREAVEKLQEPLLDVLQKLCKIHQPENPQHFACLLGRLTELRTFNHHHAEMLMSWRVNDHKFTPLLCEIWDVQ
In short: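 Cells carrying a UAS-driven beta-lactamase reporter (GeneBLAzer FXR-UAS-bla HEK 293T) were plated and rested 5 h at 37 °C. Compounds in DMSO were added alongside chenodeoxycholic acid agonist at 50 uM final and left 16 h at 37 °C before FRET substrate readout.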

[18] = molecular target: Bile acid receptor (Homo sapiens) (UniProt Q96RI1); experiment: qHTS assay to identify small molecule agonists of the farnesoid-X-receptor (FXR) signaling pathway (AID 743220; active = well fitted activation curve with a large enough effect in the signal ratio in the repeat runs, not every such curve was filed as active; the % refers to the signal ratio; note: % is set by controls: 0 for no effect and ±100 for the full control effect)
In short: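 FXR-UAS-bla HEK 293T cells carrying a UAS-driven beta-lactamase reporter were plated for 5 h at 37C/5% CO2, then exposed to DMSO-dissolved Tox21 10K compounds for 16 h at 37C. A LiveBLAzer B/G FRET substrate was loaded for 2 h at room temperature before fluorescence reading.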

[19] = qHTS assay to identify small molecule antagonists of the retinoid-related orphan receptor gamma (ROR-gamma) signaling pathway - cell viability counter screen (AID 1159520)
In short: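 Cytotoxicity was read from cellular ATP (CellTiter-Glo luminescence) after 16 hr at 37 C with 1 uM doxycycline induction. The inducer was added 2 hr after compound transfer to Tet-on ROR gamma CHO cells.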

[20] = qHTS assay to identify small molecule agonists of the endoplasmic reticulum stress response signaling pathway - cell viability counter screen (AID 1159517; calls by dose curve)
In short: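 ESRE-bla HeLa cells (1,500/well) were plated overnight at 37 C and exposed to compounds for 5 hr. After the 2 hr beta-lactamase substrate read, CellTiter-Glo went into the same wells, and luminescence was read after 30 min at room temperature.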

CCCC(=O)OCOC(=O)C1=C(C)NC(C)=C(C(=O)OC)C1c1cccc(Cl)c1Cl (stereo unspecified)
inactive: Potency [1] | Potency [2] | Potency [3] | Potency [4] | Potency [5] | Potency [6] | Potency [7] | Potency [8] | Potency [9] | Potency [10] | Potency [11] | Potency [12] | Potency [13] | Potency [14]

CCCC(=O)OCCc1ccccc1
inactive: Potency [1] | Potency [15] | Potency [2] | Potency [16] | Potency [5] | Potency [7] | Potency [8] | Potency [9] | Potency [10] | Potency [11] | Potency [12] | Potency [13] | Potency [14]

S=c1nccc[nH]1
active: Potency [13] 49.1 µM
inactive: Potency [1] | Potency [15] | Potency [2] | Potency [16] | Potency [17] | Potency [3] | Potency [18] | Potency [4] | Potency [7] | Potency [8] | Potency [9] | Potency [10] | Potency [19] | Potency [12] | Potency [14]

Nc1ccc(Oc2ccc(Cl)cc2)cc1
inactive: Potency [15] | Potency [2] | Potency [16] | Potency [17] | Potency [4] | Potency [6] | Potency [7] | Potency [8] | Potency [9] | Potency [10] | Potency [19] | Potency [11] | Potency [12] | Potency [13]

CCC(COC(=O)CCS)(COC(=O)CCS)COC(=O)CCS
inactive: Potency [1] | Potency [16] | Potency [17] | Potency [4] | Potency [5] | Potency [6] | Potency [7] | Potency [8] | Potency [9] | Potency [20] | Potency [19] | Potency [11] | Potency [12] | Potency [13] | Potency [14]

CC1(C)[C@@H](O)CC[C@]2(C)[C@H]3C(=O)C=C4[C@@H]5C[C@@](C)(C(=O)O)CC[C@]5(C)CC[C@@]4(C)[C@]3(C)CC[C@@H]12
active: Potency [1] 38.5 µM
inactive: Potency [8] | Potency [9] | Potency [10] | Potency [11] | Potency [14]

C[C@H]1NCc2cc(-c3ccc4c(=O)c(C(=O)O)cn(C5CC5)c4c3OC(F)F)ccc21
inactive: Potency [1] | Potency [16] | Potency [3] | Potency [4] | Potency [5] | Potency [6] | Potency [8] | Potency [9] | Potency [10] | viability change, negative = cytotoxic [12] 1.98% [at 15.8 µM] | activation [13] -2.94% [at 15.8 µM] | activation [14] -4.06% [at 15.8 µM]

CN(C)[C@@H](CCOc1cccc2ccccc12)c1ccccc1
active: Potency [1] 23.7 µM
inactive: Potency [15] | Potency [16] | Potency [17] | Potency [18] | Potency [4] | Potency [6] | Potency [9] | Potency [10]

Cc1nc(-c2ccc(Cl)cc2)oc1COC(C)(C)C(=O)O
inactive: Potency [1] | Potency [2] | Potency [17] | Potency [3] | Potency [4] | Potency [5] | Potency [6] | Potency [7] | Potency [8] | Potency [9] | Potency [20] | Potency [19] | Potency [11] | Potency [12] | Potency [13] | Potency [14]

C#Cc1ccc(-c2ccccc2F)cc1
inactive: Potency [1] | Potency [15] | Potency [2] | Potency [16] | Potency [17] | Potency [3] | Potency [4] | Potency [7] | Potency [8] | Potency [9] | Potency [20] | Potency [19] | Potency [11] | Potency [12] | Potency [13] | Potency [14]

Cc1cc(C(C)(C)C)c(O)c(C)c1Cn1c(=O)n(Cc2c(C)cc(C(C)(C)C)c(O)c2C)c(=O)n(Cc2c(C)cc(C(C)(C)C)c(O)c2C)c1=O
active: Potency [17] 19.5 µM | Potency [8] 12.3 µM
inactive: Potency [15] | Potency [2] | Potency [16] | Potency [18] | Potency [4] | Potency [6] | Potency [9] | Potency [20] | Potency [19] | Potency [11] | Potency [12] | Potency [13] | Potency [14]

CCCCCCCC/C=C\CCCCCCCCN
inactive: Potency [1] | Potency [4] | Potency [5] | Potency [9] | Potency [10] | Potency [11] | Potency [12] | Potency [13] | Potency [14]

CC(C)NC[C@@H](O)COc1ccc(CC(N)=O)cc1
inactive: Potency [1] | Potency [2] | Potency [3] | Potency [4] | Potency [5] | Potency [6] | Potency [7] | Potency [8] | Potency [9] | Potency [10] | Potency [11] | Potency [12] | Potency [13]

OCCN1CCN(CCCN2c3ccccc3Sc3ccc(C(F)(F)F)cc32)CC1
inactive: Potency [17] | Potency [5] | Potency [9] | Potency [10] | Potency [12]
active: Potency [1] 26.6 µM | Potency [2] 11.9 µM | Potency [8] 23.9 µM

Cc1cc(=O)oc2cc(O)cc(O)c12
inactive: Potency [1] | Potency [2] | Potency [17] | Potency [3] | Potency [4] | Potency [8] | Potency [9] | Potency [20] | Potency [19] | Potency [11] | Potency [12] | Potency [13]

O=C1NC(=O)[C@@H]2CC=CC[C@H]12
inactive: Potency [1] | Potency [2] | Potency [17] | Potency [4] | Potency [5] | Potency [6] | Potency [9] | Potency [20] | Potency [19] | Potency [12] | Potency [13]
active: Potency [3] 21.9 µM | Potency [11] 54.5 µM
